Source: PubChem BioAssay (NCATS)
Records with an inconclusive call do not appear. Values without a mark were called inactive. Calls of active or inactive are those of the source. Calls follow the shape of the dose curve; as a rule, active = well fitted cell-killing curve with a large enough effect; inconclusive = small, poorly fitted or top-dose-only effect, or effect the other way; inactive = no such curve, though single readings can be large or run the other way.

test: Viability qHTS for spleen associated tyrosine kinase inhibitor (SYKi) drug resistant MV4-11 cells (AID 1963824); conditions: SYKi-resistant MV4-11 viability, CellTiter-Glo, 72 h; series mostly up to 45 µM; viability, % of control: at the top concentration; also: nearly all actives have a fitted effect of over 35% in size
In short: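 SYK inhibitor-resistant MV4-11 AML cells, 500 per well, added to predispensed compounds and incubated 72 hr at 37 C, 5% CO2. Viability measured by CellTiter-Glo luminescence after 10 min at room temperature.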
Potency is read from the fitted curve at half-maximal effect.

Row | Compound | viability, % of control | Potency
1 | C=C1CC/C=C(/CO)C(=O)C[C@@H]2[C@@H]1CC2(C)C | 73.6% | –
2 | CC(=O)c1ccc2c(c1)[C@H](NC(=O)c1ccc(F)c(Cl)c1)[C@H](O)C(C)(C)O2 | 88.3% | –
3 | COC1C2=C(COC2=O)C2(C)CCCC(C)(CO)C2C1OC(=O)c1ccccc1 (centres undefined) | 74.6% [at 17.3 µM] | –
4 | CCNC(=O)Nc1ccc(Oc2ncnc(N)c2/C=N/OC)cc1Cl | – | 18.6 µM (active)
5 | CC1(C)C2CC[C@@]34CC(CC[C@H]3[C@]2(C)CC[C@@H]1O[C@@H]1O[C@H](CO)[C@@H](O)[C@H](O)[C@H]1O)[C@](C)(O)C4 (some centres undefined) | 67.6% [at 17.3 µM] | –
6 | CC(C)(O)c1ccc2c(c1)ncn2-c1cccc(-c2ccccc2C#N)c1 | – | 18.4 µM (active)
7 | C=C(C(=O)O)[C@H]1C[C@]2(C)[C@@H](O)CC[C@]23O[C@H]1C[C@@H]3C | 77.7% | –
8 | COc1ccc(-c2ccc3c(N4CCOCC4C)nc(N4CCOCC4C)nc3n2)cc1CO (centres undefined) | – | 0.103 µM (active)
9 | CC(C)C(=O)OC[C@H]1O[C@H](O[C@H]2O[C@H](CO)[C@@H](O)[C@H](O)[C@H]2O)[C@H](O)[C@@H](O)[C@@H]1O | 109% [at 17.3 µM] | –
10 | CCCC[C@@H](C=O)NC(=O)[C@H](CC(C)C)NC(=O)OCc1ccccc1 | – | 18.6 µM (active)
11 | COc1cc([C@H]2O[C@H](c3cc(OC)c4c(c3)OCO4)[C@H](C)[C@H]2C)cc(OC)c1OC | – | 0.893 µM (active)
12 | Cn1c(=O)c2c(ncn2Cc2ccc(C(C)(C)C)cc2)n(C)c1=O | – | 1.16 µM (active)
13 | c1cc(NC2CCNCC2)nc(-c2cnc3ccccn23)c1 | – | 0.0206 µM (active)
14 | CNC(=O)[C@@H](c1ccccc1)N1CCc2cc(OC)c(OC)cc2[C@@H]1CCc1ccc(C(F)(F)F)cc1 | – | 20.6 µM (active)
